Measurements reported in PMC4336329 (PLoS ONE, 2015).
Among all 310,000 compounds or so, about 14,000 (4.5%) showed an effect of 50% or more. Effects have a minus sign here. Many of the other results were omitted from the sample, so strong results are more common in it than they were.

molecular target: human ether-à-go-go-related gene (hERG) potassium channel (human, UniProt Q12809); test: primary screen, population patch clamp on CHO cells stably expressing hERG; higher = less effect of the substance
Sequence (Q12809 whole entry, looked up): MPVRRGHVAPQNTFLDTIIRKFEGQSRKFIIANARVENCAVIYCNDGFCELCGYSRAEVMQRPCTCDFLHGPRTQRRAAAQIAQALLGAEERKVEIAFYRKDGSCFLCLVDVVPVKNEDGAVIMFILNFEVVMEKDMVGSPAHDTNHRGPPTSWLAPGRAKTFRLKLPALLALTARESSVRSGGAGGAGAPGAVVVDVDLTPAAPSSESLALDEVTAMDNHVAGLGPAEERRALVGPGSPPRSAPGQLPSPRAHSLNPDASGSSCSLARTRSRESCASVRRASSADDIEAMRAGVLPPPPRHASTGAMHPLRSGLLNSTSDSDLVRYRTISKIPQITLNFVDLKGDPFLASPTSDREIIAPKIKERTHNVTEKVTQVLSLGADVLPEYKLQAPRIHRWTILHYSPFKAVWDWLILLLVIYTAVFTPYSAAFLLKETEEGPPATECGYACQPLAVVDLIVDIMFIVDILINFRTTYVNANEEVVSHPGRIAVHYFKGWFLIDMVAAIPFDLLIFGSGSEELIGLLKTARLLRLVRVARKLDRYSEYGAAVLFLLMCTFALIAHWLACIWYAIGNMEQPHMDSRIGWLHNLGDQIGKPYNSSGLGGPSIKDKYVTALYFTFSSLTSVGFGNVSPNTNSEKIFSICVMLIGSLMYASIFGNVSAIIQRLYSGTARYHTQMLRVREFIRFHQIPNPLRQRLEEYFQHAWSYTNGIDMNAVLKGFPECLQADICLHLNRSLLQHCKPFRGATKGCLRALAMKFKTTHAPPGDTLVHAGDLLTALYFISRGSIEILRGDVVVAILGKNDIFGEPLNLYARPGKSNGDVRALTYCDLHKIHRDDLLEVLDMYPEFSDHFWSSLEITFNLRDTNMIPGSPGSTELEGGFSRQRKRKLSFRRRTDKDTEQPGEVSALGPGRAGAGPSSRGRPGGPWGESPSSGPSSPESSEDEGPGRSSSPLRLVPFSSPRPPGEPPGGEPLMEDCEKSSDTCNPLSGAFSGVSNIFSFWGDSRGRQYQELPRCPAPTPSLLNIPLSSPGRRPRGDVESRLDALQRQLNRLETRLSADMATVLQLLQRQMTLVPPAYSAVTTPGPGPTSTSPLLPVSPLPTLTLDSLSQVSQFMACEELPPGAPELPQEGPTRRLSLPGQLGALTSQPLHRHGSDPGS
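Further: peak tail current of the secondary pulse compared with the same well before compound.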

Row | Structure (SMILES) | hERG current change (%, negative = inhibition) at 10uM
1 | CC(=O)NC(CC(=O)Nc1nc(-c2ccccc2)c(C(C)=O)s1)c1ccccc1 (stereo not shown) | -44.4%
2 | COc1ccc(NC(=O)NCCCN2CCN(c3ccccc3F)CC2)cc1 | -63.6%
3 | O=C(COc1ccc(Br)cc1Cl)NC1CCCCC1 | 9.84%
4 | Cc1[nH]c2ccc(C(=O)OC(C)C(=O)N(C)c3ccccc3)cc2c1C (stereo not shown) | 1.13%
5 | CC1(C)Cc2c(sc3c2C2=NCCN2C=N3)CS1.Cl | -16.3%
6 | CC1CCN(C(=O)CSc2nc3c(c(=O)n(C)c(=O)n3C)n2C)CC1 | 10.5%
7 | CCCc1[nH]n(-c2ccc([N+](=O)[O-])cc2)c(=O)c1C=NCCN1CCNCC1 | -47.1%
8 | COc1cccc(CNCCNC(=O)c2nonc2N)c1.Cl | 9.27%
9 | CN(C)C1=NC[C@H](Cc2ccccc2)N1CCc1ccc(F)cc1 | -60.6%
10 | COc1cccc(CNC(=O)C2CCN(c3cnccn3)CC2)c1 | -12.4%
11 | COC(=O)Cc1c(C)c2ccc(OC3CCCCC3=O)c(C)c2oc1=O (stereo not shown) | 3.77%
12 | CC(C)C(=O)Nc1nc2cc3c(cc2s1)OCCO3 | -4.59%
13 | COc1ccc(C(=O)C2CCCN(Cc3ccc(F)cc3F)C2)cc1F (stereo not shown) | -29.8%
14 | O=[N+]([O-])c1ccc(CN2CCN(c3ccc([N+](=O)[O-])cc3)CC2)cc1 | -74.1%
15 | Cc1ccc(CCNC(=O)CN2C(=O)COc3ccc(S(=O)(=O)N4CCC(C)CC4)cc32)cc1 | 8.66%
16 | COc1ccccc1C(=O)O/N=C(\c1ccccc1)c1ccncc1 | -14.4%
17 | CCc1nnc(SCc2ccc(OC(C)C)cc2)n1N | 9.36%
18 | O=c1c2ccccc2nc(SCc2ccc([N+](=O)[O-])cc2)n1CCCO | -57.9%
19 | Cc1cccc(OCC(O)Cn2c(=N)n(CCN3CCOCC3)c3ccccc32)c1.Cl (stereo not shown) | -57.9%
20 | C=CCn1c(SCC(=O)N2CCCCCC2)nc2ccccc2c1=O | -59.2%

Row | Structure (SMILES) | hERG current change (%, negative = inhibition) at 10uM
21 | Cc1ccc(CSCCNC(=O)c2cccc([N+](=O)[O-])c2)cc1 | -64.1%
22 | CCOC(=O)c1sc(NC(=O)CN2CCN(c3ccccc3)CC2)nc1C | -5.78%
23 | C/C(=N\N=C1\NC(=O)C(CC(=O)Nc2ccc(Cl)cc2)S1)c1ccco1 (stereo not shown) | 13%
24 | O=C(O)CCCC(=O)N1CCN(c2nc(-c3ccccc3)c3ccccc3n2)CC1 | 1.86%
25 | CCc1nnc(NC(=O)c2sc3nc4cc(C)ccc4cc3c2N)s1 | 13%
26 | COc1cccc(-n2c(SCC(N)=O)nnc2-c2ccco2)c1 | 13.7%
27 | Cc1onc(-c2ccccc2)c1NC(=O)N(CCC#N)Cc1ccccc1 | 3.65%
28 | C[C@H]1CN=C(N(C)C)N1CCc1ccc(F)cc1 | -12.4%
29 | COCCNC(=O)COc1ccc(C)c(C)c1 | 3.36%
30 | Cc1ccc(NC(=S)N(CCN(C)C)Cc2cccs2)cc1C | -46.7%
31 | O=C(c1ccc(C(F)(F)F)cc1)c1c[nH]c(C(=O)NCCCn2ccnc2)c1 | -70.4%
32 | CC(C)CN(C(=O)Cn1c(C(F)(F)F)nc2ccccc21)C1CCS(=O)(=O)C1 (stereo not shown) | -9.53%
33 | CC1=CC(C/C(C)=C/COc2ccc3ccc(=O)oc3c2)OC1=O (stereo not shown) | 2.36%
34 | Cn1c(C(=O)N2CCC(C(=O)N3CCOCC3)CC2)cc2sccc21 | 7.59%
35 | O=c1cc(O)c2c(=O)n(-c3ccccc3)c3c(c2o1)CCCCC3 | -0.822%
36 | COCCn1c(=O)c2c(nc3n2CCCN3CCc2ccccc2)n(C)c1=O | -31.2%
37 | Cc1nnc2c(NC3CCCCC3)nc3ccccc3n12 | 1.89%
38 | CCOC(=O)N1CCN(C(=O)Nc2cccc(Cl)c2)CC1 | 2.81%
39 | CCNC(=O)CSc1nnc(-c2cc(-c3ccc(Cl)cc3)nc3ccccc23)o1 | -82.3%
40 | CCN1CCCC1Cn1cnc2c([nH]c3ccc(Cl)cc32)c1=O (stereo not shown) | -76.5%

Row | Structure (SMILES) | hERG current change (%, negative = inhibition) at 10uM
41 | Nc1nc(N2CCCCC2)nc(N(c2ccccc2)c2ccccc2)n1 | 17.1%
42 | COc1cccc(NC(=O)c2cccnc2)c1 | 11.2%
43 | CC(C)n1c(NCc2nc3ccccc3n2C)nc2ccccc21 | -46.4%
44 | CC(C(=O)N(C)Cc1ccccc1)N1CCN(C/C=C/c2ccccc2)CC1 (stereo not shown) | -78.9%
45 | CC(=O)c1sc(NC(=O)CSCc2c(C)noc2C)nc1-c1ccccc1 | -27.4%
46 | COC(=O)COc1ccc(S(=O)(=O)Nc2ccc(NC(C)=O)cc2)cc1C | 19.8%
47 | O=C(COc1ccccc1)Nc1ccccc1N1CCN(c2ccccc2)CC1 | 1.02%
48 | O=C(NCCCO)C(=O)NCC1OCCCN1S(=O)(=O)c1cccs1 (stereo not shown) | -10.6%
49 | NC(=O)COC(=O)c1ccccc1SCC(=O)NC1CCCCCCC1 | 12%
50 | O=C(N/N=C/c1ccncc1)c1ccc(OCc2ccccc2)cc1 | -0.12%
51 | CSc1ccccc1NC(=O)CN(C)C(=O)Cc1c[nH]c2ccccc12 | -0.585%
52 | COC(=O)C1=C(C(=O)OC)[C@@H]2N(C)c3ccc(OC)cc3[C@@]23C[C@@H](C(=O)OC)N(C(=O)COCc2ccccc2)C3=N1 | -55%
53 | Cc1ccc(NC(=S)N2CCN(Cc3ccc4c(c3)OCO4)CC2)c(C)c1 | -1.01%
54 | c1ccc(-c2cc(-c3ccccc3)n3ncnc3n2)cc1 | -49.5%
55 | Cl.O=C(c1ccc(Cl)c(S(=O)(=O)N2CCCCCC2)c1)N1CCN(CCO)CC1 | -34.4%
56 | O=C(NCCC(=O)N(CCc1ccccc1)Cc1ccccc1)c1ccc(Br)cc1 | -44.9%
57 | CN1CCN(S(=O)(=O)c2ccc(NC(=S)NC(=O)C(C)(C)C)cc2)CC1 | 1.03%
58 | Cc1ccccc1-n1cc(CNCc2c(C(=O)N(C)C)nc3ccc(Cl)cn23)cn1 | -7.4%
